PLK1 PBD inh: inhibitors of human PLK1 polo-box domain binding. Plk1 PBD binding of FITC phosphopeptide, fluorescence polarization. Potency, µM, inactives show max response, negative = inhibition, actives largely listed as inhibitors. 2.8% of 360,000 active. AID 720504; also: potency is read from the fitted curve at half-maximal effect; series mostly up to about 57 µM; % is scaled to controls: 0 for no effect and ±100 for the full control effect; nearly all actives have a fitted effect of over 65% in size
Target sequence (P53350 whole entry, looked up, the tested form may be a part): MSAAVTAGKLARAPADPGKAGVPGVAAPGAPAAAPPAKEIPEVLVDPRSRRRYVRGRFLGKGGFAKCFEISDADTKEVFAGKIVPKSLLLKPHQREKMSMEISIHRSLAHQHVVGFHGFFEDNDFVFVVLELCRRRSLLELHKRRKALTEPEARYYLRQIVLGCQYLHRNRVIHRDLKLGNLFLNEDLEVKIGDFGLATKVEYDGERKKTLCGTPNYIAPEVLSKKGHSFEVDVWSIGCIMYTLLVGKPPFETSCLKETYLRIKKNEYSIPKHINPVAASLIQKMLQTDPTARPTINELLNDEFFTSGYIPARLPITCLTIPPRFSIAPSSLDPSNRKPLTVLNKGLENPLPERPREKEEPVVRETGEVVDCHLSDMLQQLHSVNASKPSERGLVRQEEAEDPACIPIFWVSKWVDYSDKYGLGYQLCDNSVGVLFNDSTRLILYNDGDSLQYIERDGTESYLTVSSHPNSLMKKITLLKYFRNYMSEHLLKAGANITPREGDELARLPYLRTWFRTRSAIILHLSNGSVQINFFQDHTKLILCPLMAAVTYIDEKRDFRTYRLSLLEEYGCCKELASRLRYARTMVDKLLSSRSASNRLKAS
JMJD2A Tudor: blocks the human JMJD2A Tudor domain | Potency, µM (titrated, usually from 114 µM), inactives show at the top dose activity change, negative = inhibition, usual class: inhibitors | O75164 | 4.4% of 390,000 active | AlphaScreen JMJD2A-Tudor / H3K4me3 peptide binding; also: potency is read from the fitted curve at half-maximal effect; % is scaled to controls: 0 for no effect and ±100 for the full control effect; nearly all actives have a fitted effect of over 50% in size
HP1b binding inh: inhibitors of HP1-beta chromodomain binding to methylated histone tails | Potency, µM (doses to about 114 µM), inactives show at the highest dose activity change, negative = inhibition, actives largely listed as inhibitors | AlphaScreen HP1-beta / biotin-H3K9me3 peptide binding | 0.56% of 390,000 active | P83916 | AID 540317; also: potency is read from the fitted curve at half-maximal effect; nearly all actives have a fitted effect of over 70% in size
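HP1-beta protein (50 nM final) preincubated 30 min at room temperature with biotinylated H3(1-18)K9me3 peptide (50 nM) in PBS pH 7.4, 0.01% Tween-20, then compound added for 30 min. AlphaScreen streptavidin donor/nickel chelate acceptor beads (10 ug/mL final), 30 min dark, luminescence read.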
G9a inh: blocks human histone lysine methyltransferase G9a; Q96KQ7; G9a H3K9 monomethylation, AlphaScreen, 2 h; Potency, µM (doses to about 102 µM), without a hit: at the top dose activity, negative = inhibition, hits mostly inhibitors; 8.8% of 350,000 active; also: potency is read from the fitted curve at half-maximal effect; % is scaled to controls: 0 for no effect and ±100 for the full control effect; nearly all actives have a fitted effect of over 75% in size
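Enzyme 20 nM + cpd, 15 min RT; add b-H3K9 pep 500 nM / SAM 20 uM; 2 h RT; anti-H3K9me1 Ab 0.5 ug/mL + SA donor / anti-rabbit acceptor beads 20 ug/mL each, 10 min; AlphaScreen read.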
PI5P4Ka inh: inhibitors of human PI5P4K alpha; PI5P4Kalpha enzyme, ADP-Glo luminescence, 60 min; hits give low values; P48426; max response, %; AID 652105; 1.2% of 330,000 active; active = max response of -50% or lower; inconclusive = between -30% and -50%; inactive = -30% or higher; also: value at the top dose of about 77 µM; % is scaled to controls: 0 for no effect and ±100 for the full control effect
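PI5P4Kalpha ADP-Glo assay; 5 microM ATP final; 60 min RT reaction; HEPES pH 7.4/EGTA/CHAPS, 5% DMSO; controls lacking substrate or enzyme; luminescent end-point.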
BAZ2B inh: inhibitors of human BAZ2B bromodomain; Q9UIF8; AlphaScreen BAZ2B-H3K14Ac peptide displacement; Potency, µM (doses to about 114 µM), for the others: top-dose activity change, negative = inhibition, usual class: inhibitors; 4.4% of 360,000 active; AID 504333; also: potency is read from the fitted curve at half-maximal effect; % is scaled to controls: 0 for no effect and ±100 for the full control effect; nearly all actives have a fitted effect of over 60% in size
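Multi-concentration screen (max 110 uM) measuring displacement of acetylated histone H3 peptide from BAZ2B by AlphaScreen, using 50 nM protein, 50 nM peptide and 10 ug/mL streptavidin donor plus Ni-chelate acceptor beads.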
Starred values were filed as active, the others as inactive; ? = inconclusive; / = not tested or not shown; [ ] = another dose, or the depositor's remark. Most compounds without a hit are left out; they make up all but 12% or so of the library. Unless noted, calls follow the shape of the dose curve; as a rule, active = well fitted curve in the direction sought with a large enough effect; inconclusive = small, poorly fitted or top-dose-only effect, or another doubt; inactive = no such curve, though single readings can be large; an effect the other way counts as inactive or inconclusive.

SMILES	PLK1 PBD inh	JMJD2A Tudor	HP1b binding inh	G9a inh	PI5P4Ka inh	BAZ2B inh
COc1cccc(C(=O)NC(=S)Nn2cnnc2)c1OC	24µM*	-6%	15%	14µM*	-21	?
Cc1c(C)n(CC(O)CNc2ccccc2)c2ccccc12 (centres undefined)	7%	25µM*	?	13µM*	20	25µM*
O=C(COc1ccc(Cl)cc1Cl)NNC(=S)Nc1ccc(F)cc1	-25%	-24%	-12%	11µM*	/	-3%
O=C(N/N=C/c1ccco1)C1COc2ccccc2O1 (centres undefined)	-4%	-10%	24%	29%[59 µM]	2	-24%
O=[N+]([O-])c1ccc(S(=O)(=O)N2CCSC2c2ccco2)cc1 (centres undefined)	12µM*	?	-22%	8.9µM*	-16	?
COc1ccc(C#Cc2c[nH]c(=O)c3cncnc23)cc1OC	/	-20%	21%	/	/	/
CC(C)(O)/C=C/C[C@](C)(O)C1CC[C@]2(C)C1[C@H](O[C@H]1O[C@@H](CO)[C@H](O)[C@@H](O)[C@@H]1O)CC1[C@@]3(C)CC[C@H](O)C(C)(C)C3[C@@H](O)C[C@]12C (some centres undefined)	-1%	-5%	26%	/	4	/
CCCOc1ccc(N2C(=O)CC(NCCc3ccc(S(N)(=O)=O)cc3)C2=O)cc1 (centres undefined)	-10%	-7%	25%	35µM*	/	2%
CCOc1ccc(-c2nc(S(=O)(=O)c3ccccc3)c(NCc3cccnc3)o2)cc1	0%	?	5%	45µM*	-2	?
O=C(COC(=O)COc1ccc(Cl)cc1)Nc1cccnc1Cl	-6%	/	/	/	2	/
O=C(NCC1CCCO1)c1nn2c(C(F)(F)F)cc(-c3ccc(Br)o3)nc2c1Br (centres undefined)	-18%	-5%	-3%	50µM*	-5	2%
Cc1cc(C)c(OCCN2CCOCC2)c(Cl)c1	-4%	28µM*	?	32µM*	0	?
COc1ccc(-c2c3c(=O)n(C)c(=O)n(C)c3cn2-c2cc(OC)ccc2OC)cc1	-20%	?	-24%	45µM*	3	?
COc1ccccc1CCNC(=O)c1ccc2nc[nH]c2c1	-1%	-21%	14%	-1%	-26	50µM*
Cc1cc(C(=O)NCCN2C(=O)S/C(=C\c3cccs3)C2=O)ccc1[N+](=O)[O-]	-16%	-14%	16%	-13%[59 µM]	1	-31%
COc1ccc(S(=O)(=O)N/N=C(/C)c2ccc(C)o2)cc1	-19%	-18%	12%	/	-4	/
Cc1cccc2nc(-c3ccc(N(C)C)cc3)c(Nc3ccc4c(c3)OCO4)n12	/	-29%	18%	2.2µM*	/	/
O=C(/C=C/c1ccco1)Nc1ccc(Cl)c(S(=O)(=O)N2CCOCC2)c1	-17%	?	-13%	50µM*	0	?
O=c1cc(O)c2c(=O)n(-c3ccccc3)c3c(c2o1)CCCCCC3	-1%	?	5%	10%[59 µM]	-28	50µM*
CN1CCN(C2Cc3cc(F)ccc3Sc3ccc(Cl)cc32)CC1 (centres undefined)	-11%	?	7%	/	8	/
CC(C)(CS(=O)(=O)[O-])NC(=O)CC[N+](C)(C)CCO	-18%	3.2µM*	8.9µM*	?	?	2.8µM*
CN(C)CCNS(=O)(=O)c1ccc2c3c(cccc13)C(=O)N2	-5%	-12%	22%	/	-1	-2%
COc1ccc(-c2nc3sc(CCNC(=O)Cc4ccc(F)cc4)c(C)n3n2)cc1	/	-12%	38%	-13%[59 µM]	/	-1%
O=C1CC(/C=C/c2ccc([N+](=O)[O-])cc2)=Nc2ccccc2N1	?	-10%[11.4 µM]	-14%	/	?	?
CC1=CSC2=NC(=O)/C(=C/c3cccc(OC(=O)c4ccco4)c3)C(=N)N12	-29%	-30%	-7%	?	-20	?
SMILES	PLK1 PBD inh	JMJD2A Tudor	HP1b binding inh	G9a inh	PI5P4Ka inh	BAZ2B inh
c1ccc(-c2ccc(OCCCn3cncn3)cc2)cc1	-14%	-14%[11.4 µM]	?	?	0	56µM*
O=c1c2ccccc2nnn1CSc1nnc(-c2cccnc2)n1-c1ccccc1F	-4%	-16%	7%	50µM*	-5	0%
C=CCNc1n[nH]c(=S)s1	?	/	/	/	0	/
O=C(CSc1nc2ccccc2c(=O)[nH]1)Nc1ccc([N+](=O)[O-])cc1	-6%	-12%	38%	/	-14	/
C=CCNC(=O)c1ccc2c(=O)n(CCCN3CCCC3=O)c(=S)[nH]c2c1	-9%	50µM*	11%	?	-17	?
O=C(COC(=O)c1cc(-c2ccco2)nc2ccccc12)NCc1ccccc1	-16%	-8%	26%	45µM*	?	10%
C=C(C)CSc1nc(N)c(C#N)c(-c2ccc(C)cc2)c1C#N	27µM*	-4%	16%	?	/	-24%
O=c1c2cc(F)ccc2sn1-c1ccccc1	1.1µM*	8.9µM*	1%	0%[0.501 µM]	-85*	10µM*
Nc1cccc(CP(=O)(c2ccccc2)c2ccccc2)c1	5%	-1%	31%	-9%[12.7 µM]	1	12%
NC(=NCc1ccccc1)NN=Cc1ccnc2ccccc12	-18%	/	/	/	?	/
Cc1ccc(COc2ccccc2C(=S)N2CCCC2)cc1	?	7%	-12%	13µM*	?	-26%
COC(=O)C1Cc2c([nH]c3ccccc23)C(C)N1 (centres undefined)	-3%	?	5%	20µM*	0	-5%
O=C(c1ccccc1)c1nn(-c2ccccc2)c(=O)cc1C(F)(F)F	-4%	-15%	18%	-15%	6	89µM*
CC(C)(OC(=O)c1ccc(F)cc1)c1cc2ccccc2c(=O)o1	3%	30%	73%	11%[0.501 µM]	4	27%
CCCNC(=O)C1(C)CCCN(Cc2ccc(Cl)cc2)C1 (centres undefined)	-4%	/	/	/	-2	/
Cc1ccccc1CCNC(=O)CCn1nc(C)c2c(C)n(-c3ccccc3)nc2c1=O	-5%	-9%	52%	-4%	0	2%
COc1cc(/C=C2/C(=N)N3N=C(C)SC3=NC2=O)ccc1OS(=O)(=O)c1ccc(C)cc1	21µM*	-8%	11%	18%	-18	-2%
CCOC(=O)c1ccccc1NC(=O)Cn1ncc2c1-c1ccccc1OC2	/	4%	34%	9%[59 µM]	/	-20%
Cc1ccc(C2=NN(CC(=O)NCCN(CC(C)C)CC(C)C)C(=O)CC2)cc1	1%	-6%	31%	-11%	7	0%
CCC1CCc2sc(C(=O)N(C)CC(=O)Nc3ccc(N4CCOCC4)cc3)cc2C1 (centres undefined)	-3%	-31%	4%	45µM*	-10	-4%
O=C(Nc1cccc(Cl)c1)c1ccc2sc([C@H]3C[C@H](O)[C@@H](CO)O3)nc2c1	-11%	/	/	/	0	/

Screening results (PubChem)
